Results on 69 molecules are retold here after ChEMBL document CHEMBL4513216, “Probing the Open Global Health Chemical Diversity Library for Multistage-Active Starting Points for Next-Generation Antimalarials” (ACS Infect Dis, 2020).

Structures are written as SMILES. Hit rate of the full screen: of about 69,000 compounds, about 8,600 (12%) showed an effect of 50% or more. For the sample, strong results were picked, then their nearest neighbours and some compounds at random.

The test system of the assay is Plasmodium berghei. Description: Screen against P. berghei liver stage (PbLuc), transformed with Luciferase, at 10uM. In kind it is functional, HepG2. Particulars: tested at 10 uM.
Regarding `COC(=O)[C@H](CCSC)NC(=O)Cc1c(C)nn(-c2ccccc2)c1C`, the INHIBITION was 5.58%. To `Cc1ccc(C(NC(=O)Cn2cc(C3CC3)nn2)C2CC2)cc1` (centres undefined) belongs 8.08%; to `CNc1c(NCc2ccco2)c(=O)c1=O`, 33.5%; to `CCOC(=O)CNC(=O)NCc1cccn1Cc1ccccc1F`, 56.5%.

Turning to `CN(C)[C@@H]1CO[C@H](CNC(=O)c2cccs2)[C@H]1O`, the INHIBITION is on record as 44.1%. For the molecule `CC(C)(O)CN1CCN(C(=O)c2cccn2Cc2cccnc2)CC1`, the INHIBITION worked out at 34.6%. With `COCc1noc(Cn2c(=O)[nH]c3ccccc32)n1`, the INHIBITION stood at 74%. As to `COCCN1CCC(C(=O)N(C)CCOc2ccc(C)cc2Cl)C1` (centres undefined), the INHIBITION came out at 59.3%. In the case of `COCCN1C2(CCN(C(=O)c3cccs3)C2)c2ccccc2S1(=O)=O` (centres undefined), the INHIBITION was 8.03%. To `CC(=O)NCC(=O)NCC1(O)CCN(c2cnccn2)C1` (centres undefined) belongs 42.25%; to `Cc1ccc(CC2COCCN(Cc3ccccc3)C2)nc1` (centres undefined), 35%; to `CN(Cc1cccnc1)C1CC2(CCN(Cc3ccccn3)CC2)C1`, 50.9%.

`c1cnc(Nc2cncc(C3CCCN(c4cnccn4)C3)n2)nc1` (centres undefined): the INHIBITION was found to be -6.3%. For `CC(CO)(CO)NC(=O)C1CCC(=O)N(Cc2ccc(Cl)cc2)C1` (centres undefined) the value was 35.7%. As for `O=C(N1CCC(Nc2cccnn2)CC1)C1(c2ccc(F)cc2)CC1`, the INHIBITION is on record as 30.2%. To `CN(Cc1ccncc1)C1COC2(CCN(Cc3ccsc3)CC2)C1` (centres undefined) belongs 49.7%; to `O=c1c(=CS(=O)(=O)Nc2ccc(Br)cc2)[nH]c(=O)n2cccc12`, 67.3%; to `Cc1nnc(N2CCCC3(CN(Cc4cnn(C)c4)CCO3)C2)o1` (centres undefined), 41.2%. For `Cc1ccc(-c2noc([C@@H]3C[C@H](NC(=O)NC(C)C)CN3C)n2)cc1` the value was 23%; for `CNC(=O)C1CCC(NC(=O)c2cc(C3CC3)n(C(C)(C)C)n2)CC1` (centres undefined), 15.4%. As to `CCC(C)N(Cc1c[nH]c(C)n1)Cc1ccccc1Cl` (centres undefined), the INHIBITION is on record as 41%. To `CC(C)c1ccc(C2CC(=O)Nc3c2cnn3C)cc1` (centres undefined) belongs 14.7%; to `Cc1cc2n(n1)CCN(c1nc(N(C)C)nc3c1CCNC3)C2`, 57.6%.

Regarding `COCCCNC(=O)C(C)n1cc(Br)cn1` (centres undefined), the INHIBITION was -33.2%. To `Cc1nc(CCN(C)C(=O)CCNC(=O)c2ccccc2F)no1` belongs 43.9%; to `CN1CCN(C(=O)COCc2nc(-c3ccncc3)no2)CC1`, 11.4%. Turning to `Cn1ccc(C(=O)NCc2ccc(N3CCCCCC3)nc2)cc1=O`, the INHIBITION is recorded as 17.4%.

Turning to `Cc1ccc(CN2C[C@@H]3CCCO[C@@H]3[C@H](N(C)Cc3ccco3)C2)s1`, the INHIBITION was -15.1%.

`c1ccc(OCc2nnc3n2CCN(Cc2ccco2)C3)nc1`: the INHIBITION is 24.9%. Turning to `O=C1CCCN1Cc1nnc2n1CCN(Cc1ccco1)CC2`, the INHIBITION is recorded as -8.23%. For `CC(=O)N1CC(C(=O)N2CCCC(Cn3ccnc3C)C2)C1` (centres undefined) the value was -3.7%; for `c1cncc(OCC2CN(Cc3nccs3)Cc3nccn3C2)c1` (centres undefined), 8.52%; for `COc1ccc(C2=CCN(C(=O)C3CCS(=O)(=O)C3)CC2)cc1` (centres undefined), 59.4%.

Consider `Cc1occc1C(=O)N1Cc2nccn2CC(CN2CCOCC2)C1` (centres undefined), for which the INHIBITION stood at 5.89%. To `CC(C)OCc1cccc(CNc2cnn(C)c(=O)c2Cl)c1` belongs 85.2%; to `COC(=O)c1ccc(CN2CCN(Cc3nc(C)no3)CC2)s1`, 23.2%; to `O=C(NC1CC1)N1CC[C@H]2[C@H]1CCN2c1nncs1`, -19.8%.

Consider `Cc1cccc(CNCC2COC3(CCCCC3)O2)c1C` (centres undefined), for which the INHIBITION is -3.77%. To `Cc1cc(C)n(CC2CN(Cc3nc(C)c(C)o3)CCO2)n1` (centres undefined) belongs -47.6%; to `O=C1O[C@@H]2CN(C3CCOCC3)C[C@@H]2N1CCCc1ccc(F)cc1`, 33%.

Regarding `c1cncc(N2CCCC3(CCN(CCN4CCCC4)CC3)C2)c1`, the INHIBITION is -26.1%. Consider `Cc1ccc(-n2c(SCC(=O)O)nnc2-c2ccccc2)cc1`, for which the INHIBITION was found to be -12.9%. For `CN(C)C(=O)CO[C@H]1CN(Cc2ccc3c(c2)OCO3)[C@@H]2COC[C@H]12` the value was 47.4%; for `c1cnc(N2CCC3(CCN(CC4CCOC4)CC3)CC2)nc1` (centres undefined), 15.6%; for `O=C(O)c1cc(S(=O)(=O)Nc2cc(F)cc(F)c2)cc2c1OCCO2`, 40%. For `CCCN1CCC(c2nc3ccc(NCc4cccnc4)cn3n2)CC1` the value was 52.1%.

In the case of `Cc1cc(C(=O)NCC2CCC3(CC2)OCCO3)[nH]n1`, the INHIBITION was 41.4%. To `Cn1ccc(C(=O)N2CCOC(c3ccccc3)C2)cc1=O` (centres undefined) belongs 50.5%.

For `Cn1nc(CNC(=O)C2CC2)cc1C1CC1`, the INHIBITION is listed as -62.4%. To `Cc1cc(C)n(CCNCc2cc(-c3ccccc3)c[nH]c2=O)n1` belongs 7.43%; to `NC(=O)C1CCN(C(=O)c2cc(S(=O)(=O)N3CCCCC3)cs2)CC1`, 56.3%. For `COc1ccc2c(c1)NC(=O)C2OC(=O)CC(C)(C)C` (centres undefined) the value was 44%; for `CCCN(CCC)C(=O)Cn1c(SC)nc2ccsc2c1=O`, 39.1%. For `CCCn1nc2c(cc1=O)CN(Cc1nc(C)c3ccccc3n1)CC2` the value was 34.6%; for `N#CC1(C(=O)NCc2ccc(F)cc2)CCCC1`, -22.1%.

For `COc1cccc(Nc2nc(C3CCNCC3)c3sc(C)c(C)n23)c1`, the INHIBITION came out at 23.12%. As to `Cc1cc(C(=O)N2CCCC(n3ccnc3C)C2)c(C)s1` (centres undefined), the INHIBITION was determined as 18.2%. To `CN1CCCC[C@@H]2[C@H]1[C@@H](c1ccccc1)CCN2C(=O)c1ccncc1` belongs -4.51%; to `NCC1(c2cccc(F)c2)CCOCC1`, 50.2%. For `CC(=O)N1CCCC(Cc2cnc(C(=O)N3CCC(C)CC3)cn2)C1` (centres undefined), the INHIBITION was 6.32%.

Turning to `CCCNC(=O)c1nn(CC)cc1NC(=O)C(C)n1ncc(Cl)c1C` (centres undefined), the INHIBITION was 8.49%. For `CCOc1ncccc1NC(=O)NC1CCN(C(=O)C2CC2)CC1` the value was 41.2%.

For the molecule `CN(C)CC1(O)CCCN(c2ccnc3c(C(F)(F)F)cccc23)C1` (centres undefined), the INHIBITION stood at 7.24%.

As for `CCCNC(=O)c1ccc(S(=O)(=O)NC2(COC)CCCC2)cc1`, the INHIBITION turned out to be 56.3%. For `CC(C)c1sc(Cl)nc1C(=O)N1CCN(Cc2ccccc2)CC1` the value was 10.9%; for `CCc1nc(C)c(CN2CCN(c3ncnc4c(C)csc34)CC2)[nH]1`, 4.35%. For `O=C(C1CCOCC1)N1C[C@@H]2C[C@@H](c3nc(C4CC4)cs3)O[C@@H]2C1` the value was 31.8%. For `COc1ccc(N2CCC(N(C)C(=O)Nc3ccncc3)CC2)cc1` the value was 52.8%.

For the molecule `CNC(=O)CN1CCCC12CCN(C(=O)c1ccccc1F)CC2`, the INHIBITION was determined as -35.6%.
